The source of these data is PubChem BioAssay (NCI).

SMILES strings stand for the structures. Compounds without any hit were thinned out: in the full panel of roughly 83,000, 20% have a hit.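 Percent growth is the endpoint: 0 to 100 indicates growth inhibition (40 means 60% inhibition), 0 means no net growth, and negative values indicate cell death.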 Unmarked numbers belong to inactive results. The source made the active and inactive calls. The calls were made as follows: active = growth percent below 10; inactive = the rest.

Among the test systems are NCI-H23 lung; NCI-H226 lung; NCI-H322M lung; HOP-62 NSCLC; NCI-H460 lung; HOP-92 NSCLC; NCI-H522 lung; A549/ATCC NSCLC; 786-0 renal; COLO 205 colon; DU-145 prostate; K-562 leukemia; MALME-3M melanoma; MDA-MB-231 breast; RXF 393 renal; SF-268 CNS; SF-295 CNS; SF-539 CNS; UACC-257 melanoma; M14 melanoma.
Holding throughout (test): NCI-60 one-dose screen, 48 h (100 = growth as untreated, 0 = no growth, -100 = all killed)
Common to all, as to settings: 10 µM unless noted

Consider `O=C1c2c(c3c4cccnc4[nH]c3c3ccc4ccccc4c23)C(=O)N1O`, for which the growth in the test with NCI-H23 lung was 35.5%; with NCI-H226 lung, 72.3%; in the test on NCI-H322M lung, 77.8%; with HOP-62 NSCLC, 55.8%; in the test with NCI-H460 lung, 32.4%; with HOP-92 NSCLC, 81.7%. Moreover, the growth was 19.9% in the test with NCI-H522 lung; 83.6% in the test on A549/ATCC NSCLC; 68.5% with 786-0 renal; 57.6% in the test on COLO 205 colon; 54.8% in the test with DU-145 prostate; 29.7% in the test with K-562 leukemia. Besides, the growth was 63.1% with MALME-3M melanoma; 85.9% in the test with MDA-MB-231 breast; 47.9% with RXF 393 renal; 37.6% in the test on SF-268 CNS; 91.8% with SF-295 CNS; 39.6% in the test on SF-539 CNS. Moreover, in the test on UACC-257 melanoma, the growth was 76.4%.

Regarding `Cc1ccc(-c2nnc(SCc3nc(N)nc(Nc4ccccc4F)n3)n2-c2ccccc2)cc1`, the growth with NCI-H23 lung is 101%; with NCI-H226 lung, 80.4%; in the test on NCI-H322M lung, 93.5%; with HOP-62 NSCLC it was 94.6%; with NCI-H460 lung, 95.8%; with HOP-92 NSCLC, 67.3%. The growth in the test with NCI-H522 lung was 81.5%; in the test with A549/ATCC NSCLC, 88.7%; with 786-0 renal, 95.7%; in the test on COLO 205 colon, 101%; in the test on DU-145 prostate, 102%; with K-562 leukemia, 89.9%. Moreover, the growth was 117% in the test on MALME-3M melanoma; 91.9% with MDA-MB-231 breast; 80.7% in the test with RXF 393 renal; 97.3% in the test with SF-268 CNS; 94.3% with SF-295 CNS; 97% in the test on SF-539 CNS. In addition, in the test on UACC-257 melanoma, the growth was 99.3%.

On to `C#Cc1cccc(Nc2nc(Cl)nc3cc(NC(=O)CCl)ccc23)c1`, for which the growth in the test with NCI-H23 lung is -73.9% (active); in the test on NCI-H226 lung, -49.4% (active); in the test with NCI-H322M lung it was -73.1% (active); in the test on HOP-62 NSCLC, -77% (active); in the test on NCI-H460 lung, -58.9% (active); in the test on HOP-92 NSCLC, -82.7% (active). The growth in the test on NCI-H522 lung is -69.1% (active); in the test with A549/ATCC NSCLC, 13.1%; with 786-0 renal it was -83.6% (active); with COLO 205 colon, -70.5% (active); in the test with DU-145 prostate, -93.5% (active); in the test on K-562 leukemia, -36.2% (active). Also, the growth is -83.3% (active) in the test with MALME-3M melanoma; -73% (active) with MDA-MB-231 breast; -94.2% (active) in the test with RXF 393 renal; -52.2% (active) in the test with SF-268 CNS; -86.9% (active) in the test with SF-295 CNS; -96.5% (active) in the test with SF-539 CNS. In addition, the growth in the test with UACC-257 melanoma was -53.9% (active).

Consider `FC(F)(F)c1cc(N2CCCCC2)nc(NCCCNc2ccnc3cc(Cl)ccc23)n1`, for which the growth with NCI-H23 lung was 27.2%; in the test with NCI-H226 lung it was 73.6%; in the test on NCI-H322M lung, 80%; in the test on HOP-62 NSCLC, 73.5%; in the test with NCI-H460 lung, 74.4%; in the test with HOP-92 NSCLC, 32.9%. The growth with NCI-H522 lung is 47.4%; in the test on A549/ATCC NSCLC it was 50.5%; with 786-0 renal it was 59.7%; with COLO 205 colon it was 7.41% (active); with DU-145 prostate, 81.8%; in the test with K-562 leukemia, 11.2%. Also, the growth was 72.7% in the test on MALME-3M melanoma; 87.9% with MDA-MB-231 breast; 59.7% with RXF 393 renal; 70.3% in the test with SF-268 CNS; 51.1% with SF-295 CNS; 74.8% in the test with SF-539 CNS. In addition, in the test with UACC-257 melanoma, the growth was 53.3%.

Take `CCOC(=O)c1c(Nc2nc3ccccc3s2)sc2c1CCC(=O)C2`: the growth in the test on NCI-H23 lung was 26.3%; in the test with NCI-H226 lung, 91.9%; with NCI-H322M lung, 85%; in the test with HOP-62 NSCLC, 66.4%; in the test with NCI-H460 lung, 34%; with HOP-92 NSCLC, 85.4%. The growth is 8.13% (active) in the test on NCI-H522 lung; 68.8% in the test with A549/ATCC NSCLC; 66% with 786-0 renal; 65.9% in the test on COLO 205 colon; 84.8% with DU-145 prostate; 10.2% in the test with K-562 leukemia. Besides, the growth with MALME-3M melanoma is 93.9%; in the test with MDA-MB-231 breast, 79.4%; in the test with RXF 393 renal, 83.6%; in the test with SF-268 CNS, 71%; in the test on SF-295 CNS, 86.3%; in the test with SF-539 CNS, 46.8%. The growth was 92.7% with UACC-257 melanoma and 58.6% in the test on M14 melanoma.

With `Cn1cc(-c2ccc3c(Nc4cccc(NC(=O)Nc5cccc(F)c5)c4)ncnc3c2)cn1`, the growth in the test with NCI-H23 lung is 47.1%; in the test on NCI-H226 lung, 67.8%; in the test on NCI-H322M lung it was 40.7%; in the test with HOP-62 NSCLC, 42.8%; in the test with NCI-H460 lung, 29.1%; with HOP-92 NSCLC it was 53.6%. Further, the growth with NCI-H522 lung was 26.5%; in the test with A549/ATCC NSCLC, 28.7%; with 786-0 renal it was 18.1%; in the test on COLO 205 colon it was 4.23% (active); in the test on DU-145 prostate, 41.8%; with K-562 leukemia it was 4.38% (active). The growth was 27.5% with MALME-3M melanoma; 41.8% with MDA-MB-231 breast; -13.9% (active) in the test on RXF 393 renal; 46.7% with SF-268 CNS; -13.2% (active) with SF-295 CNS; 20.4% in the test on SF-539 CNS. The growth in the test with UACC-257 melanoma is 63.9%.

Take `CCc1ccc(Cc2cnc(NC(=O)c3cc(C)oc3C)s2)cc1`: the growth in the test on NCI-H23 lung is 52.8%; in the test on NCI-H226 lung, 66.3%; in the test on NCI-H322M lung, 56.8%; in the test on HOP-62 NSCLC, 56.9%; in the test with NCI-H460 lung, 18.6%; in the test with HOP-92 NSCLC, 45%. Also, the growth in the test with NCI-H522 lung was 19.6%; in the test on A549/ATCC NSCLC it was 34.7%; with 786-0 renal, 41.2%; in the test with COLO 205 colon, 48.6%; in the test with DU-145 prostate it was 60.2%; in the test with K-562 leukemia, 14.6%. In addition, the growth in the test with MALME-3M melanoma is 56%; in the test with MDA-MB-231 breast, 57.8%; with RXF 393 renal, 15.4%; in the test on SF-268 CNS it was 48.6%; with SF-295 CNS it was 31.8%; in the test on SF-539 CNS, 31.2%. Moreover, the growth with UACC-257 melanoma was 52.1%.

As for `Cc1ccc(OCCOCCOCCOCCOc2ccc(C)n(O)c2=S)c(=S)n1O`, the growth in the test with NCI-H23 lung is 18.5%; in the test on NCI-H226 lung it was 7.35% (active); in the test with NCI-H322M lung, 23.6%; with HOP-62 NSCLC, -0.489% (active); in the test on NCI-H460 lung it was 1.54% (active); in the test on HOP-92 NSCLC, 36.8%. Further, the growth was 17.9% in the test on NCI-H522 lung; 12.5% with A549/ATCC NSCLC; -5.93% (active) in the test on 786-0 renal; 5.35% (active) in the test on COLO 205 colon; 17.5% with DU-145 prostate; 16.2% in the test on K-562 leukemia. For the same compound, the growth is 15.6% in the test on MALME-3M melanoma; 34.9% with MDA-MB-231 breast; 38.6% in the test with RXF 393 renal; 11.4% in the test on SF-268 CNS; 18.2% in the test with SF-295 CNS; 5.23% (active) in the test on SF-539 CNS. In addition, in the test with UACC-257 melanoma, the growth was -9.07% (active).
